About 5,100 (6%) of roughly 85,000 compounds were called active.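 How the source made its calls: active means viability at or below 40%; inactive means viability above 40%.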 Shown is part of a subset that was picked to be rich in actives.
Assay: proliferation blockers of H69AR lung cancer cells, primary screen, cell-based, human, 86K library (AID 598);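 further: multidrug resistant small cell line overexpressing MRP-1 efflux transporter; 100% = mean luminescence of untreated control wells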
Details: H69AR lung tumor viability, ATP luminescence, 72 h; at 10 µM; hits give low values

Row | Structure (SMILES) | viability
1 | CCOc1ccccc1Oc1cn[nH]c1-c1ccc(OC)cc1O | 16.2% (active)
2 | CC1CCCC(C)N1CCCNC(=O)c1cc2c(=O)n(C)c3ccccc3c2n1C (configuration not stated) | 69.1% (inactive)
3 | COc1ccc(CN(C(=O)CSc2nnc(-c3ccc(OC)c(OC)c3)o2)c2ccc(F)cc2)cc1 | 65.2% (inactive)
4 | COc1ccc(-n2ncc3c(N4CCCc5ccccc54)ncnc32)cc1 | 100% (inactive)
5 | CCCCc1nc(NCCN)c(C#N)c2c1CSC(C)(C)C2 | 1.08% (active)
6 | Cc1ccc(S(=O)(=O)NCCN2CCOCC2)cc1C | 100% (inactive)
7 | C=C(C)COc1ccc(-c2n[nH]c(C)c2-c2ccccc2OC)c(O)c1 | 39.9% (active)
8 | COc1ccc(C(=O)NN(C)c2nc(-c3ccccc3)cc(C)c2S(C)(=O)=O)cc1 | 85% (inactive)
9 | CCc1cccc(C)c1N(C(=O)Cn1c(CO)nc2ccccc21)C(C)COC (configuration not stated) | 71% (inactive)
10 | COc1ccc(OC)c(C(=O)c2ccc(C(=O)O)cc2)c1 | 99.1% (inactive)
11 | OCCCN1c2ccccc2Nc2nnc(-c3ccccc3)cc21 | 39.4% (active)
12 | O=c1c2ccccc2nc(N/N=C/c2ccccc2)n1O | 46.3% (inactive)
13 | Cc1nc(SCC(=O)Nc2cc(C)on2)c2c3c(sc2n1)CCCC3 | 94% (inactive)
14 | Cc1ccc(SC(=O)COc2ccc(C)c(C)c2)cc1 | 16.4% (active)
15 | COCCOC(=O)C1=C(C)N=c2s/c(=C\c3cccs3)c(=O)n2C1c1cccs1 (configuration not stated) | 80.7% (inactive)
16 | O=C1CC(C(F)(F)C(F)(F)C(F)(F)C(F)(F)F)=Nc2ccccc2N1 | 92.7% (inactive)

Row | Structure (SMILES) | viability
17 | CC1(C)CCCC2=C1CC1C(=O)N(c3ccccc3)C(=O)C1C2 (configuration not stated) | 84% (inactive)
18 | O=C(CN(c1ccccc1)S(=O)(=O)c1ccc(Cl)cc1)Nc1ccccc1C(=O)N1CCCC1 | 84.3% (inactive)
19 | CC(Sc1nc2ccccc2c(=O)n1Cc1ccco1)C(=O)c1ccccc1 (configuration not stated) | 77.2% (inactive)
20 | C/C=C/C(=O)Nc1nnc(C(C)C)s1 | 96.5% (inactive)
21 | COC(=O)c1sc(=S)n(-c2ccc(Cl)cc2)c1C | 90% (inactive)
22 | COc1ccc(C(C#N)N2N=C(C)CC2(C)C)cc1 (configuration not stated) | 104% (inactive)
23 | CCOc1ccc(NC(=O)C2CCCN(C(=O)Nc3ccccc3)C2)cc1 (configuration not stated) | 79.5% (inactive)
24 | O=c1c2ccccc2nc(CSc2nnnn2-c2ccccc2)n1-c1ccccc1 | 15.1% (active)
25 | Cc1nnc(SCc2nc3ccccc3nc2C)s1 | 97.2% (inactive)
26 | CCCCNC(=O)CSc1nccn1Cc1ccccc1 | 99.2% (inactive)
27 | COc1ccc(C2CC(=O)n3c(nc4ccccc43)S2)cc1OC (configuration not stated) | 115% (inactive)
28 | COc1ccccc1N1CCN(C(=O)CN(Cc2ccc(Cl)cc2)S(C)(=O)=O)CC1 | 86.8% (inactive)
29 | CCOc1cccc(-n2nnnc2-c2ccc(OC)cc2)c1 | 15.2% (active)
30 | CC(O)CN(Cc1ccc(Cl)cc1)CC(C)O (configuration not stated) | 100% (inactive)
31 | COCC(=O)Nc1ccc(Br)cc1 | 101% (inactive)
32 | Cc1cccc(CCNS(=O)(=O)c2ccc(S(=O)(=O)NC3CCCC3)cc2)c1 | 78% (inactive)

Source: PubChem BioAssay AID598 (SRMLSC, 2007)
